# Source: ChEMBL document CHEMBL4513216, “Probing the Open Global Health Chemical Diversity Library for Multistage-Active Starting Points for Next-Generation Antimalarials” (ACS Infect Dis, 2020)
# Out of some 65,000 compounds screened, about 2,100 (3.2%) showed an effect of 50% or more. The median lay at about -52%. For the sample, strong results were picked, then their nearest neighbours and some compounds at random.
# System: Plasmodium falciparum
# Assay: Screen against P. falciparum Asexual Blood Stage (ABS), at 5uM
# Assay type: functional, Dd2
# Conditions: tested at 5 uM
row,Compound,INHIBITION
1,CCn1ccnc1CN1CCN(C(C)C(=O)NC2CCCCC2)CC1 (configuration not stated),-83.4%
2,Cc1cc(N2CCCN(c3ccnc(C)c3)CC2)ccn1,-86.7%
3,CCc1nc2c(c(C)c(C)n2Cc2cccnc2)c(N)c1C,20.4%
4,Cc1nc(-c2cccnc2)ncc1C(=O)N1CCC(C(C)N(C)C)CC1 (configuration not stated),-79.6%
5,COCCCC1CCCCN1S(=O)(=O)c1cccc(C#N)c1 (configuration not stated),-16.1%
6,CCOCCCNC(=O)c1ccccc1S(C)(=O)=O,-120%
7,CC(C)Nc1nc(N2CCCC2)nc2c1CCN(S(C)(=O)=O)CC2,51.5%
8,Brc1cc2c(cc1CN1CCC(N3CCCCC3)CC1)OCCO2,61.5%
9,CNC(=O)COC1COC2(CCN(Cc3ccncc3F)CC2)C1 (configuration not stated),-146%
10,Cc1ccc(N2CCC3(CCCN(C(=O)c4cccnc4)C3)C2)nn1 (configuration not stated),-0.21%
11,CN1CCOC(CNC(=O)COc2ccc(F)cc2F)C1 (configuration not stated),-69.6%
12,Cc1[nH]c2ccc(CNc3cc(C(=O)NC(C)C)ccn3)cc2c1C,-115%
13,O=C(Nc1nccs1)NC1CCN(Cc2ccccc2)C1 (configuration not stated),-9.31%
14,c1cncc(COCc2nnc3n2CCN(Cc2ccco2)C3)c1,-119%
15,Fc1ccc(N2CCCN(c3ccc(Cn4ccnc4)cn3)CC2)cc1,60.2%
16,c1ccc(OCC2CC3(CCN(CC4CCOCC4)CC3)CO2)nc1 (configuration not stated),-83.4%
17,CC(C)Nc1nc2c(cc1C(=O)NCC1CC1)CCN(CC1CC1)CC2,-7.32%
18,CN1CC(=O)N(c2ccccc2)Cc2c(NC3CC3)ncnc21,-97.2%
19,COCCNc1ncc(-c2cccc(OC)c2)c(-c2nccn2C)n1,69.3%
20,CC(C(=O)N1CCc2sccc2C1)N1CCC(N2CCCC2)CC1 (configuration not stated),53%
21,Cn1ccc(C(=O)NCc2cccc(NC(=O)C3CCC3)c2)cc1=O,-218%
22,Cc1cc(-c2cnc(N3CCN(C)CC3)nc2-c2ccc(C)s2)on1,-24%
23,Cc1cc(C)n(CC2CCCN2C(=O)c2ccc3[nH]cnc3c2)n1 (configuration not stated),-163%
24,COc1c(CNC2CCCOc3ccc(F)cc32)c(C(C)C)nn1C (configuration not stated),38.8%

row,Compound,INHIBITION
1,CC(C)OCCN1CCC(Nc2ncccn2)CC1,-102%
2,COc1c(C(=O)NCC(C)C)nnn1Cc1ccccc1,-128%
3,CC(C)(N)C(=O)N1CCC(c2nccnc2Oc2ccccc2F)CC1,-4.82%
4,CC1N(c2cnn(C)c2)C(=O)COC12CCN(c1ncccn1)CC2 (configuration not stated),-127%
5,NCCc1nc(N(Cc2nccs2)C2CC2)c2ccccc2n1,-53.9%
6,COc1cccc(-c2cc(NCCN(C)C)nc3[nH]ccc23)n1,53.1%
7,Clc1ccc(C2(NCc3noc(C4CC4)n3)CCOCC2)cc1,3.57%
8,Clc1ccc(CNc2cnn(CCN3CCOCC3)c2)cc1Cl,-55.6%
9,Cc1ncc(-c2ccnc(N3CCC[C@@H]3CO)n2)c(-c2cccnc2)n1,-23.8%
10,Cn1cc(CN2CCCC(c3nccnc3-c3cccc(F)c3)C2)cn1 (configuration not stated),-45.2%
11,COCCN1CCC(c2nc3ccc(NC4CCC4)cn3n2)CC1,-2.13%
12,CCOC1COC2(CCN(C(=O)c3cccc(C)n3)CC2)C1 (configuration not stated),-46%
13,O=C1CC2(CCCNC2)C(=O)N1Cc1cccc(F)c1 (configuration not stated),-47.2%
14,CN(C[C@@H]1CCC[C@@H]2CN(c3ncccn3)C[C@@H]21)C1CC1,17.5%
15,N#Cc1ccc(NC2CCN(Cc3ccccn3)CC2)c(F)c1,-118%
16,CN1CCCc2cc(-c3cncn3CC(=O)NC(C)(C)C)ccc21,-38.6%
17,COc1ccc(C(NCc2cccc(C#N)c2)C(C)C)cc1 (configuration not stated),-11.2%
18,Cc1cccc2c1OCCC2NCc1c(C)nn(C)c1N(C)C (configuration not stated),0.635%
19,CCn1ncc2c1CN(CCc1cccc(Cl)c1)CC2COC (configuration not stated),-27.5%
20,Cc1nc(C)c(C(=O)N2Cc3ccccc3OCC2Cn2ccnc2)s1 (configuration not stated),-22.8%
21,Cc1ccsc1C(=O)NCc1ccnc(C2CCCOC2)n1 (configuration not stated),-57.8%
22,CN(C)C(C(=O)N1CC(Oc2ccccc2F)C1)c1ccc(F)cc1 (configuration not stated),64%
23,c1nc(N2CCOCC2)ncc1-c1cncn1CCCN1CCCCC1,-102%
24,CC(C)CC(C)NCc1cccnc1N1CCN(c2ccccn2)CC1 (configuration not stated),56.6%

row,Compound,INHIBITION
1,O=C(NCC(F)F)c1ccc(S(=O)(=O)NCCc2ccncc2)cc1,16.5%
2,NCCc1nc(N[C@@H](CO)c2ccccc2)c2ccccc2n1,-39.4%
3,CCN(CC)CC1CN(CCc2ccccc2)Cc2nccn2C1 (configuration not stated),58.7%
4,Nc1ncc(-c2ccc(C(F)(F)F)cc2)c(C2CCCNC2)n1 (configuration not stated),70.9%
5,CC1(C)CN(CCC(=O)NCc2cccc(Cl)c2)CC[C@]1(C)O,53.1%
6,Cc1cc2ccccc2n1CCC(=O)N1CCCC(O)(CN(C)C)CC1 (configuration not stated),55.2%
7,CCOC(=O)c1nc(COc2ccc(CC(N)=O)cc2)no1,-26%
8,CCC(=O)Nc1cccc(OCC(=O)N2C[C@H]3CC[C@H]2C3)c1,-137%
9,CN(C)CCOCC1CN(Cc2ccsc2)Cc2ccnn2C1 (configuration not stated),38.6%
10,c1ccc(OCCCNCc2cccs2)nc1,19.1%
11,CCOc1ccccc1CNC(=O)N1CCC(n2cncn2)CC1,-19.1%
12,O=C(C1CCOC1)N1CCC2(CCN(Cc3nccs3)CC2)CC1 (configuration not stated),-146%
13,c1ccc(Oc2ccc(CNCC3CNc4ccnn4C3)cn2)cc1 (configuration not stated),-12.8%
14,CN1CCCCc2c1nc1c(c2N)CCC1,65.8%
15,CN(C)CCNC(=O)c1sccc1N(C)S(=O)(=O)c1ccc(Cl)cc1,64.2%
16,Cc1nc(Cc2ccccc2)nc2sc(C(=O)O)c(C)c12,-62.8%
17,Cn1ncc2c(NCCn3cccc3)nc(C3CCCC3)nc21,9.86%
18,COCC1CC2(CCN(Cc3nccs3)CC2)CN1Cc1ccccn1 (configuration not stated),1.23%
19,CCOCC1CN(Cc2cccnc2OC)Cc2cnn(C)c21 (configuration not stated),-60.6%
20,Cc1ccc(NC2CCN(C(=O)Cn3nc(C)cc3C)CC2)nn1,-1.51%
21,Cc1cc(C[C@@H]2CCC[C@H]2NCc2cccc(F)c2F)on1,-58.5%
22,Cc1nn(C)c(N2CCOCC2)c1CNCc1ccc(CO)c(F)c1,-77.5%
23,O=C(c1cc(-n2cccn2)ccc1Cl)N1CCC(N2CCCC2=O)CC1,-100%
24,COCCN(Cc1ccc(C)cc1)CC1CCOC1 (configuration not stated),-104%
